Compounds without any hit were thinned out: in the full panel of roughly 83,000, 20% have a hit.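 Each cell line was grown in a 96-well plate and treated with one concentration of compound for 48 hours. Values below 10 were considered active.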 Values without a mark were called inactive. Activity calls are given as the source filed them.

The values that follow come from PubChem BioAssay (NCI).

Common to all, as to assay: NCI-60 one-dose screen, 48 h (100 = growth as untreated, 0 = no growth, -100 = all killed)
Holding throughout (conditions): 10 µM

The subject of test [1] is NCI-H23 lung.
Test [2] deals with NCI-H226 lung.
The test system of test [3] is NCI-H322M lung.
Test [4] deals with HOP-62 NSCLC.
For test [5], the system named is NCI-H460 lung.
The subject of test [6] is HOP-92 NSCLC.
In test [7] the test system is A549/ATCC NSCLC.
Test [8] deals with COLO 205 colon.
The test system of test [9] is 786-0 renal.
In test [10] the test system is NCI-H522 lung.

As for `Cc1cc(C(C)(C)C)cc(C)c1Br`, the growth in [1] was 104%; in [2], 111%; in [3], 121%; in [4], 99.8%; in test [5], 103%; in [6], 75.5%. Further, the growth is 109% in test [7] and 112% in [8].

For the molecule `CC(C)C1CCCCC1O` (stereo unspecified), the growth is 95.4% in test [1]; 112% in test [2]; 124% in test [3]; 102% in [4]; 109% in [5]; 101% in test [6]. The growth in test [7] was 102%; in [8], 108%.

In the case of `N#CSc1cc(S(N)(=O)=O)ccc1N`, the growth in test [1] was 104%; in test [2], 108%; in test [3], 114%; in [4], 104%; in [5], 114%; in test [6], 135%. Further, the growth in test [7] was 102%; in test [8] it was 113%.

Turning to `CCCCCCCO`, the growth is 106% in [1]; 94.7% in [2]; 92.6% in test [3]; 98.8% in test [4]; 110% in test [5]; 88.7% in test [6]. Further, the growth in test [7] was 102%; in test [9], 110%; in test [8] it was 118%.

`OCC1OC(OC2C(O)C(CO)OC2(CO)OC2OC(CO)C(O)C(O)C2O)C(O)C(O)C1O` (stereo unspecified): the growth in test [1] was 103%; in test [2], 115%; in test [3], 120%; in test [4] it was 98.6%; in test [5], 111%; in test [6], 90.3%. For the same molecule, the growth in [7] was 98%; in test [8] it was 117%.

Take `C=CC[N+](C)(C)C`: the growth in [1] is 103%; in [2], 93.6%; in test [3] it was 108%; in test [4], 107%; in [5], 104%; in test [6] it was 86%. Besides, the figures for the growth in test [7], in test [9] and in test [8] were 100%, 102% and 120%, respectively.

`CCCCCCCCOC(=O)c1ccccn1`: the growth in [1] is 91.5%; in test [2] it was 104%; in test [3], 98.9%; in test [4] it was 93.5%; in test [5], 109%; in test [6], 107%. For the same molecule, the figures for the growth in [7] and in test [8] were 107% and 106%, respectively.

Regarding `C=CCNc1ccccc1`, the growth in test [1] was 102%; in test [2] it was 103%; in test [3], 106%; in test [4], 86.9%; in test [5], 108%; in [6] it was 88.5%. Moreover, the growth in [7] is 101%; in [8] it was 112%.

As to `NC(=O)NC(=O)c1ccc(Cl)cc1`, the growth in test [1] was 103%; in test [2], 102%; in [3], 94.3%; in [4] it was 94.4%; in [5], 108%; in test [10], 79.5%. Moreover, the values for the growth in [7], in test [9] and in [8] were 108%, 99.6% and 105%, respectively.

For `CC1=CC(=O)c2ccccc2C1=O`, the growth in test [1] is 101%; in [2] it was 101%; in test [3], 99.2%; in test [4] it was 105%; in test [5], 115%; in [10], 114%. The growth is 94.1% in [7], 106% in [9] and 108% in test [8].

Turning to `Cc1cc(/C=C/c2ccc3cc(N(C)C)ccc3[n+]2C)c(C)n1-c1ccccc1`, the growth in test [1] was -6.43% (active); in test [2], -75.1% (active); in test [3] it was 2.15% (active); in test [4] it was -81.5% (active); in test [5] it was -64.8% (active); in test [10], -31.7% (active). Moreover, the growth in test [7] was -44.9% (active); in test [9] it was -15.9% (active); in test [8], -79.5% (active).

With `CC1CCC2C(C)(C)C3CC12CC1OC13C` (stereo unspecified), the growth in test [1] is 107%; in [2] it was 99.1%; in test [3], 117%; in [4] it was 109%; in [5], 100%; in test [10] it was 91.7%. The growth in [7] was 110%; in [9], 98%; in test [8] it was 109%.

In the case of `CCOC(=O)Nc1cc2c(c(N)n1)N=C(c1ccccc1)CO2`, the growth in test [1] was 34.8%; in test [2] it was 39.6%; in [3] it was 15.3%; in test [4] it was 50%; in [5], 8.86% (active); in [10], -13.9% (active). The growth in test [7] was 23.3%; in test [9] it was 39.1%; in test [8] it was 6.19% (active).

Take `N#CCCc1ccc(O)cc1`: the growth in test [1] is 117%; in [2], 102%; in [3] it was 102%; in [4], 104%; in test [5] it was 103%; in test [6], 108%. Further, the results for the growth in test [9] and in test [8] were 104% and 114%, respectively.

Take `O=C(CS)Nc1ccc2ccccc2c1`: the growth is 111% in test [1]; 121% in test [2]; 127% in test [3]; 120% in [4]; 97.6% in test [5]; 118% in test [10]. Besides, the growth in test [7] is 122%; in test [9], 105%; in test [8], 112%.

As to `CCN(CC)CCNc1ccc(CO)c2sc3ccccc3c(=O)c12`, the growth in test [1] is 44.9%; in test [2] it was 35.9%; in test [3] it was 50.9%; in test [4] it was 43.3%; in [5] it was 14.5%; in test [10], -17.8% (active). The figures for the growth in [7], in test [9] and in test [8] were 24.2%, 49.6% and 11.9%, respectively.

For the molecule `O=c1c2ccccc2c(Br)c(Br)c2ccccc12`, the growth is 78.1% in test [1]; 74.2% in test [2]; 119% in [3]; 112% in [4]; 116% in [5]; -33.9% (active) in test [10]. Further, the figures for the growth in [7], in test [9] and in [8] were 95.1%, 84.3% and 55%, respectively.
